Values joined by “and” are separate entries in the source; they are usually repeats but may differ in a detail not shown here. Identical values can stand only once. Records with an inconclusive call do not appear. More than one record can exist for a structure, and the calls need not agree. Active and inactive are the calls of the source. Unless noted, calls come from the whole dose curve; as a rule, active = well fitted curve in the direction sought with a large enough effect; inconclusive = small, poorly fitted or top-dose-only effect, or another doubt; inactive = no such curve, though single readings can be large; an effect the other way counts as inactive or inconclusive.
Experiments:
[1] = test system: SKOV3; assay: Primary qHTS to identify gynecologic anti-cancer compounds using libraries of approved drugs and bioactive compounds (AID 1345084); conditions: Gynecologic cancer cell panel viability, ATPlite luminescence, 48 h; series mostly up to 57.5 µM; note: nearly all actives have a fitted effect of over 55% in size; note: potency is the fitted concentration of half-maximal effect
Method in brief: (§1)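 Cells, 1,000 per well, plated 16 h, then exposed 48 h at 37 C to compounds. Viability by ATPlite luminescence after 15 min at room temperature.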

[2] = test system: Tov-21-G; assay: as above; conditions: Gynecologic cancer cell panel viability, ATPlite luminescence, 48 h; series mostly up to 57.5 µM
Method in brief: as §1

[3] = test system: Tov112D; assay: as above; conditions: Gynecologic cancer cell panel viability, ATPlite luminescence, 48 h; series mostly up to 57.5 µM
Method in brief: as §1

[4] = Drug repurposing screens with cells derived from glioblastoma tumor samples (AID 1345199); conditions: GBM patient neurospheres viability, ATP luminescence, 48 h; Potency: tumour line A unless noted; series mostly up to 45.9 µM; note: % is set by controls: 0 for no effect and ±100 for the full control effect; nearly all actives have a fitted effect of over 40% in size
Method in brief: (§2)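 Primary testing used CD133+ neurospheres from four GBM patients, seven concentrations, 48 h exposure and ATP-based viability; confirmation added three slower-growing patient lines.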

[5] = test system: astro; assay: as above; conditions: viability, ATP luminescence, 48 h; series mostly up to 45.9 µM
Method in brief: as §2

[6] = target: Nuclear receptor subfamily 1 group I member 2 (Rattus norvegicus) (UniProt Q9R1A7); assay: qHTS assay for small molecule activators of the rat pregnane X receptor (rPXR) signaling pathway (AID 651751; call rule not given here; note: 0% is about no effect); conditions: rPXR reporter cells, luciferase (One-Glo), 24 h
Sequence of Nuclear receptor subfamily 1 group I member 2 (Rattus norvegicus) (Q9R1A7 whole entry, looked up): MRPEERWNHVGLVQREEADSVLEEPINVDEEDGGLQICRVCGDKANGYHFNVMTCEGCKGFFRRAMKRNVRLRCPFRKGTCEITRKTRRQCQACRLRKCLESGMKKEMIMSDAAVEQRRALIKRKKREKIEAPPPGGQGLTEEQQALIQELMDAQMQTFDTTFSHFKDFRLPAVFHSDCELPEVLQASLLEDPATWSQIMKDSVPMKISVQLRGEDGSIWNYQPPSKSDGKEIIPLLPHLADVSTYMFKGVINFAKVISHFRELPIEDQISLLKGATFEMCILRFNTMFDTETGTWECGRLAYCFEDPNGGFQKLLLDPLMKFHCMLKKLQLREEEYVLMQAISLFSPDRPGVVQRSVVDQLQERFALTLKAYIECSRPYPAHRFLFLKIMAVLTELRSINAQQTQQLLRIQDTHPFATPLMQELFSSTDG

[7] = qHTS assay for small molecule activators of the human pregnane X receptor (PXR) signaling pathway (AID 720659; call rule not given here; note: 0% is about no effect); conditions: DPX-2 HepG2 CYP3A4-luciferase, 24 h; series mostly up to 92.3 µM

CCc1c(C(=O)C(N)=O)c2c(OCC(=O)O)cccc2n1Cc1ccccc1
inactive: Potency [1] | Potency [2] | Potency [3]

Cc1ccccc1-n1c(Cn2ncc3c(N)ncnc32)nc2cccc(C)c2c1=O
inactive: Potency [1] | Potency [2] | Potency [3]

O=C(N[C@H]1CN2CCC1CC2)c1ccc(Cl)cc1
inactive: Potency [1] | Potency [2] | Potency [3]

O=C(Oc1ccc([N+](=O)[O-])cc1)N1CCN(Cc2cccc(Oc3ccccc3)c2)CC1
inactive: Potency [1] | Potency [2] | Potency [3]

O=C(Nc1ccccc1-c1ccc(Cl)cc1)c1cccnc1Cl
inactive: Potency [1] | Potency [2] | Potency [3]

CC(=O)NCCc1c[nH]c2ccccc12
inactive: Potency [1] | Potency [2] | Potency [3]

CC(O)CN1CCN(CC(=O)[O-])CCN(CC(=O)[O-])CCN(CC(=O)[O-])CC1.[Gd+3] (stereo not given)
inactive: Potency [1] | Potency [2] | Potency [3] | Potency [4]

O=C(O)CNC(=O)c1c(O)c2ccccc2n(Cc2ccccc2)c1=O
inactive: Potency [1] | Potency [2] | Potency [3]

CCOC(=O)Nc1ccc(NCc2ccc(F)cc2)cc1N
inactive: Potency [1] | Potency [2] | Potency [3]

Cc1c(C(=O)Nc2cccc(C(F)(F)F)c2)cc(-c2ccccc2)n1CCCN1CCOCC1
inactive: Potency [1] | Potency [2] | Potency [3]

O=C(NCC1CCOCC1)c1cnc(Nc2ccc(Cl)cc2Cl)nc1C(F)(F)F
inactive: Potency [1] | Potency [2] | Potency [3]

COC(C)(C)CCCC(C)C/C=C/C(C)=C/C(=O)OC(C)C (stereo not given)
inactive: Potency [1] | Potency [2] | Potency [3]

CC(C)NCC(O)c1ccc([N+](=O)[O-])cc1 (stereo not given)
inactive: Potency [1] | Potency [2] | Potency [3] | Potency [4] | Potency [5]

CC(Cc1ccc(O)cc1)NCC(O)c1cc(O)cc(O)c1 (stereo not given)
inactive: Potency [1] | Potency [2] | Potency [3] | Potency [4]

CC(=O)[O][Hg][c]1ccccc1
active: Potency [1] 3.55 µM | Potency [2] 2.51 µM | Potency [3] 5.01 µM

O=C1C=CC[C@@H]2[C@H]3CCCN4CCC[C@@H](CN12)[C@@H]34
inactive: Potency [1] | Potency [2] | Potency [3]

CC1=C(C(=O)O)N2C(=O)[C@@H](N)[C@H]2SC1
inactive: Potency [1] | Potency [2] | Potency [3]

COCCOCCO
inactive: Potency [1] | Potency [2] | Potency [3] | Potency [4]

Cc1ccccc1-n1c(Cn2cnc3c(N)ncnc32)nc2cccc(C)c2c1=O
inactive: Potency [1] | Potency [2] | Potency [3]

S=C(NC1CCCCC1)N1CCC(c2cnc[nH]2)CC1
inactive: Potency [1] | Potency [2] | Potency [3]

COC1=C[C@@H]2[C@@H]3Cc4ccc(OC)c(O)c4[C@]2(CCN3C)CC1=O
inactive: Potency [1] | Potency [2] | Potency [3]

O=[N+]([O-])c1ccc([As](=O)(O)O)cc1
inactive: Potency [1] | Potency [2] | Potency [3] | Potency [4]

O=C(Oc1ccc([N+](=O)[O-])cc1)N1CCC(C(O)(c2ccc3c(c2)OCO3)c2ccc3c(c2)OCO3)CC1
inactive: Potency [1] | Potency [2] | Potency [3]

O=C1C(I)=CC(=C(c2cc(I)c(O)c(I)c2)c2ccccc2C(=O)O)C=C1I
inactive: Potency [1] | Potency [2] | Potency [3] | Potency [4]

CC(=O)N(C)c1cccc(-c2ccnc3c(C(=O)c4cccs4)cnn23)c1
inactive: Potency [1] | Potency [2] | Potency [3]

CCN(CC)C(=O)c1ccc(C2=CC3(CCNCC3)Oc3cccc(O)c32)cc1
inactive: Potency [1] | Potency [2] | Potency [3]

CN[C@@H](C)[C@H](O)c1ccccc1
inactive: Potency [1] | Potency [2] | Potency [3] | Potency [4]

CC(C)(C)C(O)C(Oc1ccc(Cl)cc1)n1cncn1 (stereo not given)
inactive: Potency [1] | Potency [2] | Potency [3]

COC(=O)c1cncn1C(C)c1ccccc1 (stereo not given)
inactive: Potency [1] | Potency [2] | Potency [3] | Potency [4]

CO/C=C(/C(=O)OC)c1ccccc1Oc1cc(Oc2ccccc2C#N)ncn1
active: Potency [1] 7.94 µM

CCNC(=O)CC1N=C(c2ccc(Cl)cc2)c2cc(OC)ccc2-n2c(C)nnc21 (stereo not given)
inactive: Potency [2] | Potency [3]
inactive and 15.8 µM (active): Potency [1]

CCC(=O)O[C@@H]1C=C2CCC3C(CCC4(C)C3CC[C@@H]4OC(=O)CC)C2CC1 (stereo not given in full)
inactive: Potency [1] | Potency [2] | Potency [3]

CN1CCN(c2ccc([N+](=O)[O-])c3no[n+]([O-])c23)CC1
inactive: Potency [1] | Potency [2] | Potency [3]

CC[N+]1(CCOC(=O)C(O)(c2ccccc2)c2ccccc2)CCCCC1
inactive: Potency [1] | Potency [2] | Potency [3] | Potency [4]

CCO/N=C(\CC)C1=C(O)CC(c2c(C)cc(C)cc2C)CC1=O (stereo not given)
inactive: Potency [1] | Potency [2] | Potency [3] | Potency [4]

O=[N+]([O-])/N=C1\NCCN1Cc1ccc(Cl)nc1
inactive: Potency [1] | Potency [2] | Potency [3] | Potency [5] | max response [6] 4.35% | outcome [7]

Reference: PubChem BioAssay (NCATS)
